This passage reports growth inhibition results from PubChem BioAssay (NCI).

Several values for one entry are separate records, joined by “and”; a condition that tells them apart may be missing. Identical values can stand only once. The panel holds about 79,000 compounds, 15% with a hit somewhere; the sample as a whole holds those more often. A number with no mark means an inactive call. Activity calls are given as the source filed them. Cut-off read from the data, not from the text of the source: active = growth inhibition above about 70%; inactive = the rest.

Assay [1] can be described thus: NCI Yeast Anticancer Drug Screen. Data for the rad50 strain (AID 155).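 Note: 0% = growth of vehicle-only cultures of the same strain.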 The settings on record: S. cerevisiae rad50 strain growth inhibition; at 50.0 µM; active compounds read high. An outline of the steps: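 Compounds were tested on a yeast strain with an engineered DNA damage repair alteration; the reported value is growth inhibition normalised to vehicle treatment.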

The nature of assay [2]: NCI Yeast Anticancer Drug Screen. Data for the mec2-1 strain (AID 157). The settings on record: S. cerevisiae mec2-1 strain, at 50.0 µM, active compounds read high. An outline of the steps: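 Using mec2-1 yeast: add compound, measure growth, express inhibition versus vehicle-treated cultures.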
The nature of assay [3]: NCI Yeast Anticancer Drug Screen. Data for the sgs1 mgt1 strain (AID 161).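 Note: 0% = growth of cultures given vehicle only.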 The settings on record: S. cerevisiae sgs1 mgt1 strain, at 50.0 µM, active compounds read high. An outline of the steps:
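Yeast cells carrying a defined DNA-repair defect were exposed to test compounds. Growth inhibition was measured relative to vehicle-treated controls.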

Assay [4] in a line: NCI Yeast Anticancer Drug Screen. Data for the cln2 rad14 strain (AID 165).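 Note: 0% = growth equal to vehicle treated cultures.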 The note with it: S. cerevisiae cln2 rad14 strain, at 50.0 µM, active compounds read high. The method, boiled down: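 Yeast strain cln2 rad14, bearing defects in cell cycle control and DNA repair, serves as the test system; values reflect growth inhibition compared with vehicle.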
Assay [5] in a line: NCI Yeast Anticancer Drug Screen. Data for the bub3 strain (AID 167). The settings on record: S. cerevisiae bub3 mutant strain, at 50.0 µM, active compounds read high. An outline of the steps: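 Growth of a checkpoint-deficient yeast mutant is measured after compound exposure. Values represent inhibition relative to vehicle.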
A short description of assay [6]: NCI Yeast Anticancer Drug Screen. Data for the mlh1 rad18 strain (AID 175). The settings on record: S. cerevisiae mlh1 rad18 strain growth inhibition; at 50.0 µM; active compounds read high. An outline of the steps: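 Steps: expose repair-defective yeast to compound; measure growth; express inhibition against vehicle-treated controls.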

Regarding `Nc1nc(N)c2n[nH]nc2n1`, the growth inhibition in assay [1] is -18.5%; in assay [2] it was -6.45%; in assay [3], -22.1%; in assay [4], -105%; in assay [5], 3.55%; in assay [6], -15.3%.

In the case of `N#Cc1ccncc1`, the growth inhibition in assay [1] was 22.3%; in assay [2], -24.1%; in assay [3] it was 23.9%; in assay [4], -3.75%; in assay [5], 7.35%; in assay [6], 16%.

In the case of `N#Cc1cccc([N+](=O)[O-])c1`, the growth inhibition in assay [1] is -17.7%; in assay [2] it was 0.3%; in assay [3], -26.6%; in assay [4], 30.8%; in assay [5] it was -9.7%; in assay [6], -18.9%.

For `CCOP(=O)(CCBr)Oc1ccc([N+](=O)[O-])cc1` (stereo not drawn), the growth inhibition in assay [1] is -17.9%; in assay [2], 11.8%; in assay [3], -16.4%; in assay [4], -2.6%; in assay [5] it was 7.3%; in assay [6] it was -20%.

For the molecule `O=S(=O)(Cl)OO/C=C\OOS(=O)(=O)Cl`, the growth inhibition in assay [1] was 18.2%; in assay [2], 2.8%; in assay [3] it was 12.7%; in assay [4] it was -19.2%; in assay [5], 11%; in assay [6], -1.65%.

Consider `CNCCc1c[nH]c2ccc(O)cc12`, for which the growth inhibition in assay [1] is -2.15%; in assay [2], -8.6%; in assay [3], -1.35%; in assay [4], -39.5%; in assay [5], 18.9%; in assay [6] it was -10.7%.

Take `COC(=O)C(C)N(CCCl)P(=O)(N1CC1)N1CC1` (stereo not drawn): the growth inhibition in assay [1] is 5.4%; in assay [2], 8.2%; in assay [3] it was 11.4%; in assay [4] it was 9.1%; in assay [5], 4.35%; in assay [6] it was 1.85%.

Consider `OC(CN(C1CCCCC1)C1CCCCC1)c1ccc(Cl)c(Cl)c1` (stereo not drawn), for which the growth inhibition in assay [1] is -3.1%; in assay [2], -30.9%; in assay [3], -14.4%; in assay [4], -36%; in assay [5], 35.4%; in assay [6], -28.2%.

For the molecule `CS(=O)(=O)CCC(N)P(=O)(O)O` (stereo not drawn), the growth inhibition in assay [1] is -45.9%; in assay [2], -47.9%; in assay [3], -48.5%; in assay [4], -9.4%; in assay [5] it was -21.8%; in assay [6], -30.8%.

For `CCCCC(Br)C(=O)OCC` (stereo not drawn), the growth inhibition in assay [1] is 26.1%; in assay [2] it was 6.55%; in assay [3], -26.5%; in assay [4] it was -11.6%; in assay [5] it was 10.9%; in assay [6], 11.8%.

`C/C=C(\CC)C1(C)C(=O)NC(=O)NC1=O`: the growth inhibition in assay [1] is 7.4%; in assay [2], 7.8%; in assay [3], -5.7%; in assay [4], 6.35%; in assay [5], 1.4%; in assay [6] it was -4.1%.

Consider `Cc1cc(Cl)ccc1OC(C)C(=O)O` (stereo not drawn), for which the growth inhibition in assay [1] was -2.05%; in assay [2], -15.2%; in assay [3], 0%; in assay [4], 15.3%; in assay [5], -12.7%; in assay [6], -7.55%.

As to `COc1ccc(C(=O)C(CC2C(=O)NC(=O)NC2=O)c2ccc(OC)cc2)cc1` (stereo not drawn), the growth inhibition in assay [1] is -7.65%; in assay [2], -8.65%; in assay [3] it was -22.9%; in assay [4], -17.1%; in assay [5], -19.1%; in assay [6] it was -19.1%.

`CCCN(CCC)c1c([N+](=O)[O-])cc(C(=O)N(CC)CC)cc1[N+](=O)[O-]`: the growth inhibition was 40.6% in assay [1]; 29.8% in assay [2]; 37.4% in assay [3]; 13.8% in assay [4]; 34.1% in assay [5]; 11.3% in assay [6].

Take `O=C(C(Cl)Cl)N1CCCCC1`: the growth inhibition in assay [1] is -5.2%; in assay [2], -0.3%; in assay [3], -5.5%; in assay [4] it was 4.65%; in assay [5] it was 0%; in assay [6], 39.9%.

Regarding `CC(C)(C)c1ccc(OP(=O)(Oc2ccccc2)Oc2ccccc2)cc1`, the growth inhibition is 15.9% in assay [1]; 0.05% in assay [2]; -8.15% in assay [3]; -30.9% in assay [4]; 24.1% in assay [5]; 33.9% in assay [6].

`O=C(NCCNC(=O)Nc1ccccc1S(=O)(=O)F)Nc1ccccc1S(=O)(=O)F`: the growth inhibition is -17% in assay [1]; -35.2% in assay [2]; -16.1% in assay [3]; 6.55% in assay [4]; -32.1% in assay [5]; -13% in assay [6].

On to `O=C1OP2(c3ccccc3)(OC(=O)c3ccccc32)c2ccccc21`, for which the growth inhibition in assay [1] is 18.6%; in assay [2], 16.2%; in assay [3], 20.4%; in assay [4], -20.3%; in assay [5] it was -18.5%; in assay [6], 14.3%.

On to `CC(Cc1ccc(O)cc1)NCC(O)c1ccc(O)c(O)c1` (stereo not drawn), for which the growth inhibition in assay [1] was 10.6%; in assay [2], 15.3%; in assay [3], 3.4%; in assay [4], 0.55%; in assay [5], -7.45%; in assay [6] it was 22.9%.

Turning to `CC(C(O)c1cccnc1)[N+](=O)[O-]` (stereo not drawn), the growth inhibition in assay [1] is -21.8%; in assay [2] it was -4.35%; in assay [3] it was -23.6%; in assay [4], -10.1%; in assay [5], 3.95%; in assay [6], -17.4%.

For `CC(CCF)C(N)C(=O)O` (stereo not drawn), the growth inhibition in assay [1] is 1.8% and -0.7%; in assay [2], 28.9% and 5.4%; in assay [3] it was 28.9% and -9.4%; in assay [4] it was -0.8% and -0.2%; in assay [5], 43% and 20.7%; in assay [6], 19.5% and -7.8%.

Regarding `C[C@]12Cc3cnc(-c4ccccc4)nc3C[C@@H]1CC[C@@H]1[C@@H]2CC[C@@]2(C)[C@H]1CC[C@]2(C)O`, the growth inhibition in assay [1] was 23.6%; in assay [2], 25.1%; in assay [3], 13.1%; in assay [4] it was 9.55%; in assay [5], 39.5%; in assay [6], 20.1%.

Take `CC(C)(C)c1ccc(C(C)(C)OO)cc1`: the growth inhibition in assay [1] was 31.6%; in assay [2], -0.7%; in assay [3], 18.3%; in assay [4], 12.3%; in assay [5] it was 10.2%; in assay [6] it was 6.2%.

As for `CCN(CC)CCn1ncc2c(N)ncnc21`, the growth inhibition in assay [1] was -0.25%; in assay [2] it was -9%; in assay [3] it was -26.4%; in assay [4] it was -19.6%; in assay [5] it was -22.8%; in assay [6], -1.15%.

As to `CCOC(=O)C(CCc1ccc(N(CCCl)CCCl)cc1)(NC(C)=O)C(=O)OCC`, the growth inhibition in assay [1] was 1.5%; in assay [2], -32.6%; in assay [3], 8.65%; in assay [4], -4.35%; in assay [5] it was -16.8%; in assay [6] it was -39.9%.

On to `CC(NC1=NCCO1)c1cccs1` (stereo not drawn), for which the growth inhibition in assay [1] is 12.2%; in assay [2], -2.15%; in assay [3], -20.1%; in assay [4], 25.9%; in assay [5], 15.7%; in assay [6] it was -12.9%.

On to `N/C(=N\S(=O)(=O)c1ccccc1)N[N+](=O)[O-]`, for which the growth inhibition is 5.15% and -5.6% in assay [1]; -1.15% and -8.9% in assay [2]; -9.05% and -5.2% in assay [3]; -39.2% and -2.6% in assay [4]; -9.25% and 7.05% in assay [5]; 4.45% and -9.75% in assay [6].

For the molecule `COc1cc(C(CC(C)=O)c2cc3c(cc2OC(C)=O)OCO3)cc(OC)c1OC` (stereo not drawn) (tested in a mixture with another compound), the growth inhibition in assay [1] was 5.1%; in assay [2], 8.6%; in assay [3] it was 17.2%; in assay [4], 2.45%; in assay [5], 5.15%; in assay [6] it was 23.8%.

For the molecule `CCOC(=O)C(C)Br` (stereo not drawn), the growth inhibition in assay [1] is 15%; in assay [2], 5.3%; in assay [3] it was 28.3%; in assay [4], -24.7%; in assay [5] it was 44.6%; in assay [6] it was -8.2%.

Take `CC1(C)N=C(N)N=C(N)N1c1ccc(CCc2cccc(Cl)c2S(=O)(=O)F)c(Cl)c1`: the growth inhibition was 99.5% (active) in assay [1]; 99.7% (active) in assay [2]; 99.7% (active) in assay [3]; 99.3% (active) in assay [4]; 99% (active) in assay [5]; 99.5% (active) in assay [6].

With `C=CCN1CCC23c4c5ccc(O)c4OC2C(=NN=C2CCC4(O)C6Cc7ccc(O)c8c7C4(CCN6CC=C)C2O8)CCC3(O)C1C5` (stereo not drawn), the growth inhibition in assay [1] was 3.4%; in assay [2], 2.5%; in assay [3] it was 10%; in assay [4], 27.4%; in assay [5] it was 2.1%; in assay [6] it was 32.2%.

Turning to `COc1ccc(C(OCC2OC(n3ccc(NC(=O)c4ccccc4)nc3=O)CC2OP2(=S)SCCS2)(c2ccccc2)c2ccc(OC)cc2)cc1` (stereo not drawn), the growth inhibition in assay [1] was 10.6%; in assay [2], -13.1%; in assay [3] it was -4.1%; in assay [4], 10%; in assay [5] it was 37%; in assay [6], 78.7% (active).

With `O=C(CCN1CC2CCC(CC2)C1)c1cccs1`, the growth inhibition in assay [1] is -15.8%; in assay [2], -21.9%; in assay [3], -16.4%; in assay [4], -13.9%; in assay [5] it was -45.8%; in assay [6] it was -28.8%.

As for `CNC(P(=O)([O-])[O-])P(=O)([O-])[O-].N.N.[Pt+2]`, the growth inhibition in assay [1] is -0.2%; in assay [2], -16.3%; in assay [3], -47.2%; in assay [4], -17.1%; in assay [5] it was -8.65%; in assay [6] it was -15.7%.

In the case of `NNc1ncc[nH]1`, the growth inhibition is -0.05% in assay [1]; 1.2% in assay [2]; -9.2% in assay [3]; -1% in assay [4]; 12.8% in assay [5]; 4.55% in assay [6].

As to `CSP(=S)(SC)SC`, the growth inhibition in assay [1] is 24%; in assay [2] it was -5.7%; in assay [3] it was 13.4%; in assay [4] it was 22.1%; in assay [5], -7.95%; in assay [6], -15.8%.

Turning to `O=C(O)[C@@H]1C2CCC(C[C@@H]1O)N2C(=O)c1ccccc1` (stereo partly drawn), the growth inhibition is -12.8% in assay [1]; -3.55% in assay [2]; 2.85% in assay [3]; -33.5% in assay [4]; -15.4% in assay [5]; -1.2% in assay [6].

With `CCNC(=O)CCl`, the growth inhibition is 3.75% in assay [1]; 1.2% in assay [2]; 21.4% in assay [3]; -2% in assay [4]; -0.9% in assay [5]; 10.4% in assay [6].
